Drawing on PubChem BioAssay AID1345085 (National Center for Advancing Translational Sciences (NCATS), 2018), this text covers Potency for 13 molecules.

Results filed as inconclusive are left out. Entries that show only a call come without a potency. Calls of active or inactive are those of the source. Calls follow the shape of the dose curve; as a rule, active = well fitted cell-killing curve with a large enough effect; inconclusive = small, poorly fitted or top-dose-only effect, or effect the other way; inactive = no such curve, though single readings can be large or run the other way.
Potency is read from the fitted curve at half-maximal effect.

The subject of this experiment is Jar. Nature of the experiment: Confirmatory qHTS for gynecologic anti-cancer compounds from libraries of approved drugs and bioactive compounds. Also: nearly all actives have a fitted effect of over 55% in size. To be noted: gynecologic cancer cell panel viability, ATPlite luminescence, 48 h; series mostly up to 57.6 µM. The method, boiled down: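 1,000 cells/well; 16 h pre-incubation 37 C, 5% CO2; pin-transferred cpd in DMSO, 11 conc (1:3), 57.5 uM–0.977 nM; 48 h; ATPlite, 15 min RT; luminescence → IC50.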
Consider `CCN(CC)CCCC(C)Nc1c2ccc(Cl)cc2nc2ccc(OC)cc12` (stereo not drawn), for which the Potency result is “inactive”.
In the case of `CS(=O)(=O)c1ccc(-c2cnc(N)c(C(=O)Nc3ccccc3)n2)cc1` it was “inactive”; in that of `CN1C2CCC1CC(OC(=O)[C@H](CO)c1ccccc1)C2` (stereo partly drawn), “inactive”; in that of `C[C@]12CCC(=O)C=C1CC[C@@H]1[C@@H]2[C@@H](O)C[C@@]2(C)[C@H]1CC[C@]2(O)C(=O)CO`, “inactive”.
With `CO[C@@]12[C@H](COC(N)=O)C3=C(C(=O)C(C)=C(N)C3=O)N1C[C@@H]1N[C@@H]12` the entry was “inactive”.
In the case of `COc1ccc(OC)c(-c2nnc3ccc(-c4ccc(OC)c(O[C@@H]5CCOC5)c4)nn23)c1` it was 12.2 µM (active); in that of `Cc1nc(NC(=O)N2CCCC2C(N)=O)sc1-c1csc(C(C)(C)C)n1` (stereo not drawn), 21.7 µM (active).
With `CN(C)CCC(CSc1ccccc1)Nc1ccc(S(=O)(=O)NC(=O)c2ccc(N3CCN(Cc4ccccc4-c4ccc(Cl)cc4)CC3)cc2)cc1[N+](=O)[O-]` (stereo not drawn), the Potency is 8.63 µM (active).
In the case of `CC[C@@]1(O)C(=O)OCc2c1cc1n(c2=O)Cc2cc3c(CN(C)C)c(O)ccc3nc2-1` it was 7.69 µM (active); in that of `COc1cc(N2CCC(N3CCN(C)CC3)CC2)ccc1Nc1ncnc(Nc2ccccc2S(=O)(=O)C(C)C)n1`, “inactive”.
Consider `O=C1NC(=O)C(c2cnc3ccccn23)=C1c1cn2c3c(cccc13)CN(C(=O)N1CCOCC1)CC2`, for which the Potency result is “inactive”.
For the molecule `NC(=O)c1cccc2cn(-c3ccc([C@@H]4CCCNC4)cc3)nc12`, the Potency result was “inactive”.
In the case of `CCCCc1oc2ccc(NS(C)(=O)=O)cc2c1C(=O)c1ccc(OCCCN(CCCC)CCCC)cc1` it was 30.6 µM (active).
